The panel holds about 83,000 compounds, 20% with a hit somewhere; the sample as a whole holds those more often.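 How to read the values: 0–100, growth inhibition (40 = 60% inhibited); 0, no net growth; -100 to 0, cell death (-40 = 40% of starting cells died; -100 = all dead).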 Values without a mark were called inactive. Activity calls are given as the source filed them. How the source made its calls: active means growth percent below 10; inactive means the rest.
System: MALME-3M melanoma
Assay: NCI-60 one-dose screen, 48 h (100 = growth as untreated, 0 = no growth, -100 = all killed)
Settings: 10 µM unless noted

Row | Structure (SMILES) | growth
1 | CCCCC1CCCC12NC(=O)NC2=O (configuration not stated) | 100%
2 | COc1ccc2c(c1)c(-c1nn3cc(-c4cccs4)nc3s1)cn2C | 72.1%
3 | COc1ccc([C@H]2c3cc(OC)c(OC)cc3C=C(C=O)C2CO)cc1OC (some centres not stated) | 68.2%
4 | C/C(=N/NC(N)=S)c1sc(Nc2cccc(Cl)c2)nc1C | 93.1%
5 | Cc1cccc2c3c(sc12)C(c1ccc(F)cc1)C(C#N)=C(N)O3 (configuration not stated) | 73.8%
6 | COc1cc(C(=O)c2cnc(-c3cccc4[nH]ccc34)[nH]2)cc(OC)c1OC | 60.8%
7 | COc1ccc(C(=S)N2CCN(c3cccc(C)c3)CC2)cc1OC | 80%
8 | CCOC(=O)/C(C#N)=C\Nc1ccc2ncnc(Nc3ccc(Cl)cc3Cl)c2c1 | 140%
9 | Cc1nn(-c2ccccc2)c(-n2ccnc2)c1/C=N/Nc1nc(-c2ccc(F)cc2)cs1 | 83.2%
10 | Cc1cc(=O)oc2cc(OC(=O)N3CCN(C)CC3)ccc12 | 103%
11 | COc1cc(/C=C/c2c(C(C)=O)c(C)nc3ccccc23)cc(OC)c1OC | 52.5%
12 | NS(=O)(=O)c1ccc(-n2nc(-c3ccc(Cl)cc3)c3ccccc3c2=O)cc1 | 182%
13 | COc1ccc(C(=O)C[C@]2(O)C(=O)Nc3c(Cl)ccc(Cl)c32)cc1 | 51.1%
14 | O=c1[nH][n+](-c2ccc(Br)cc2)no1 | 60.3%
15 | COc1cc2cc(Oc3ccc(NC(=O)Nc4ccc(Cl)c(Cl)c4)cc3)c(C)nc2cc1OCCN1CCOCC1 | 92.2%
16 | C#C[C@]1(O)CC[C@H]2[C@@H]3CC=C4c5sc(Nc6ccccc6)nc5CC[C@]4(C)[C@H]3CC[C@@]21C | 25.8%
17 | CCCCCCCCCCCCCCCCCCOc1ccc(CC(=O)OCC[N+](C)(C)C)cc1 | 113%
18 | Cc1ccc(-c2nc3c(c(-c4ccccc4)nn3-c3ccccc3)c(-c3ccc(O)cc3)c2C#N)cc1 | 75.1%
19 | CN(C)CCS(=O)(=O)Nc1cc(-c2ccc3ncc(C#N)c(Nc4ccc(F)c(Cl)c4)c3c2)cnc1Cl | -50.5% (active)

Row | Structure (SMILES) | growth
20 | O=C(Nc1ccc(I)cc1F)c1cc(I)ccc1O | -26.9% (active)
21 | C/C=C(\C)C(=O)N[C@H]1[C@@H](OC(C)=O)C[C@]2(C)C3CC[C@@]4(C)C(CC[C@@H]4C(C)N(C)C)C3CCC2[C@H]1O (some centres not stated) | 7.93% (active)
22 | COc1ccc2[nH]c(-c3ccccc3)c(/C=C(\C#N)S(=O)(=O)c3ccccc3)c2c1 | 47.7%
23 | NCCNc1nc2ccccc2c2c(=O)c3cccc(F)c3sc12 | 88.4%
24 | Nc1nc2ccccc2c2c(=O)c3cc(F)ccc3sc12 | 96.5%
25 | O=C1CN(CCN2CC(=O)N(Cc3ccccc3)C(=O)C2)CC(=O)N1Cc1ccccc1 | 103%
26 | COc1ccc(-c2[nH]c3ccc(OC)cc3c2/C=C(\C#N)S(=O)(=O)c2ccccc2)cc1 | 61.3%
27 | CN1C(=O)N(C)C2Nn3c(s/c(=C\c4ccccc4)c3=O)=NC21 (configuration not stated) | 101%
28 | Nc1ccc(Sc2ccc([N+](=O)[O-])c3nonc23)cc1 | 57%
29 | CS(=O)(=O)Nc1cc(-c2ccc3ncnc(Nc4cccc(Cl)c4F)c3c2)cnc1Cl | 18.2%
30 | CCCCNC(=O)Oc1ccc(/C(=C(\C)c2ccc(Cl)cc2)c2ccc(OCCN3CCCCC3)cc2)cc1 | 81.7%
31 | CCCSc1nc2ccc(C)cc2cc1/C=[N+](\[O-])c1ccccc1 | 46.2%
32 | C[C@H]1[C@H]2[C@H]3CC[C@@H]4[C@@]5(C)CC[C@H](O)C(C)(C)[C@@H]5CC[C@@]4(C)[C@]3(C)CC[C@]23CO[C@]1(C)[C@@H](C(=O)/C=C\c1cccnc1)C3 | 54.4%
33 | Cc1onc2c(-c3ccccc3)n[nH]c(=O)c12 | 81.5%
34 | COc1cc(/C=C/C(=O)/C=C/c2cc(OC)c3c(c2OC)OCO3)c(OC)c2c1OCO2 | 46.7%
35 | O=C1/C(=C/c2ccccc2[N+](=O)[O-])Oc2ccc(O)c(O)c21 | 45%
36 | CC1=C(C)C(=O)C(Nc2cccc(C(=O)OC(C)(C)C)c2)=C(Br)C1=O | 88.3%
37 | NS(=O)(=O)c1ccc(N=Nc2ccc(-c3nn4cc(-c5ccccc5)nc4s3)cc2)cc1 | 105%
